Values joined by “and” are separate entries in the source; they are usually repeats but may differ in a detail not shown here. Equal entries are not always repeated. Records with an inconclusive call do not appear. Unmarked numbers belong to inactive results. Active and inactive are the calls of the source. Calls follow the shape of the dose curve; as a rule, active = well fitted cell-killing curve with a large enough effect in the repeat runs; inconclusive = weak or mixed curves, or effect the other way; inactive = flat fitted curve, though single readings scatter.
Test: qHTS assay to identify small molecule agonists of the estrogen receptor beta (ER-beta) signaling pathway - cell viability counter screen (AID 1259380); also: nearly all actives have a fitted effect of over 30% in size
Settings: ER-beta-bla HEK293T viability, CellTiter-Glo luminescence, 16 h; series mostly up to 92.4 µM; activity change, negative = cytotoxicity: at the top concentration
Source text: National Center for Advancing Translational Sciences [NCATS]
NIH Chemical Genomics Center [NCGC]
U.S. Environmental Protection Agency [EPA]
National Institutes of Environmental Health Sciences [NIEHS]
National Toxicology Program [NTP]
U.S. Food and Drug Administration [FDA]
Estrogen receptor (ER), a nuclear hormone receptor, plays an important role in development, metabolic homeostasis and reproduction. Two subtypes of ER, ER-alpha and ER-beta, have similar expression patterns with some uniqueness in both types. Endocrine disrupting chemicals (EDCs) and their interactions with steroid hormone receptors like ER causes disruption of normal endocrine function. To identify the compounds that activate ER signaling, an ER beta-UAS-bla GripTite cell line (Life Technologies, Madison, WI, USA) containing a beta-lactamase reporter gene under the control of an UAS response element was used to screen Tox21 10K compound library. The cytotoxicity of the Tox21 compound library against the ER-beta-bla cell line was tested in parallel by measuring the cell viability using CellTiter-Glo assay in the same wells.
Tox21 Assay Protocol Summary:
ER-beta-UAS-bla HEK293T cells were dispensed at 2,000 cells/5 uL of assay medium containing 2% charcoal stripped FBS per well into black wall/clear-bottom 1536-well plates using a Multidrop Combi (ThermoFisher Scientific, Waltham, MA) dispenser. After the assay plates were incubated at a 37C and 5% CO2 for 6 hr, 23 nL of compounds dissolved in DMSO, positive controls or DMSO only was transferred to the assay plate by a Pintool station (Kalypsys, San Diego, CA). The plates were incubated at 37C and 5% CO2 for 16 hr. Then 1 uL of LiveBLAzerTM B/G FRET substrate was added using a BioRAPTR FRD (Flying Reagent Dispenser, Aurora Discovery, San Diego, CA) and then the plates were incubated at room temperature for 2 hours, and fluorescence intensity was measured by an Envision plate reader (PerkinElmer, Shelton, CT). For cell viability readout that measures cytotoxicity, 4 uL/well of CellTiter-Glo reagent was added into the assay plates using a FRD. After 30 min incubation at room temperature, the luminescence intensity in the plates was measured using a ViewLux (PerkinElmer) plate reader.
% is scaled to controls: 0 for no effect and ±100 for the full control effect; potency is read from the fitted curve at half-maximal effect.

| SMILES | Potency | activity change, negative = cytotoxicity |
| --- | --- | --- |
| Cc1ccc(O)c(N)c1 | 24.4 µM (active) |  |
| Nc1ccc(C(=O)O)c(O)c1 |  | 7.77% [at 42.5 µM] |
| [Cl][Pt-2]([Cl])([Cl])[Cl] |  | 7.3% |
| CCCCCc1ccc(Cl)cc1 |  | 8.39% |
| O=C(Nc1ccc2c(O)c(N=Nc3ccc(N=Nc4ccc(S(=O)(=O)O)cc4)cc3)c(S(=O)(=O)O)cc2c1)c1ccccc1 |  | 3.04% |
| CCCCCC(C)OC(=O)COc1ccc(Cl)c2cccnc12 (stereo not given) | 54.5 µM (active) |  |
| C=CC(=O)Nc1cc2c(Nc3ccc(F)c(Cl)c3)ncnc2cc1OCCCN1CCOCC1 | 23.7 µM (active) |  |
| Sc1nc2ccccc2s1 |  | 1.05% |
| Cc1cc(C(C)(C)C)c(O)c(C)c1Cn1c(=O)n(Cc2c(C)cc(C(C)(C)C)c(O)c2C)c(=O)n(Cc2c(C)cc(C(C)(C)C)c(O)c2C)c1=O |  | -0.357% |
| O=[N+]([O-])c1cccc(C(F)(F)F)c1 |  | 8.55% |
| O=C(c1ccc(O)c(O)c1)c1ccc(O)cc1O |  | 9.68% |
| O=C(Oc1ccccc1)Oc1ccccc1 |  | 2% |
| ClCCl |  | -3.91% |
| CN1CCN(Cc2cc(-c3ccc4[nH]c(=O)oc4c3)co2)[C@@H](c2ccc(F)cc2)C1 | 13.2 µM (active) |  |
| CCC(COC(=O)CCS)(COC(=O)CCS)COC(=O)CCS |  | 4.46% |
| C=CC(=O)OCCOC(=O)C=C |  | -3.44% |
| O=C(O)[C@H](O)[C@@H](O)[C@H](O[C@@H]1O[C@H](CO)[C@H](O)[C@H](O)[C@H]1O)[C@H](O)CO |  | 8.76% [at 42.5 µM] |
| COCCOc1cc2cc(C(=O)NC3CCN(C(C)C)CC3)n(CC(=O)Nc3ccc(Cl)cn3)c2cn1 |  | -4.11% |
| CCCCCCOC(=O)C(C)CC (stereo not given) |  | -1.51% |
| Cc1cccc(C(=O)O)c1O |  | 4.89% [at 42.5 µM] |

| SMILES | Potency | activity change, negative = cytotoxicity |
| --- | --- | --- |
| Cc1c(C)c2c(c(C)c1OC(=O)c1cccnc1)CC[C@@](C)(CCC[C@H](C)CCC[C@H](C)CCCC(C)C)O2 |  | 0.575% [at 42.5 µM] |
| CC[C@H](C)COC(=O)/C=C/c1ccc(N=Cc2ccc(OC)cc2)cc1 | 6.1 µM (active) |  |
| CCn1c2ccccc2c2cc([N+](=O)[O-])ccc21 |  | 0.401% |
| COC1=C(OC)C(=O)C(CCCCCCCCCCO)=C(C)C1=O | 23.7 µM (active) |  |
| Cc1ccc(N/N=c2\c(=O)cc/c(=N\Nc3ccc(S(=O)(=O)O)cc3)c2=O)c(C)c1 |  | -0.311% |
| COc1cc(C)ccc1O |  | 0.39% |
| CC1(C)CCC[C@]2(C)[C@H]3CCO[C@]3(C)CC[C@@H]12 |  | -1.11% |
| Nc1nc2c(ncn2COCCO)c(=O)[nH]1 |  | 1.72% [at 42.5 µM] |
| COc1ccc2cc1Oc1ccc(cc1)C[C@H]1c3c(cc4c(c3Oc3cc5c(cc3OC)CCN(C)[C@@H]5C2)OCO4)CCN1C | 26.6 µM (active) |  |
| Cc1cc(=O)oc2cc(O)cc(O)c12 |  | -10.2% |
| O=[N+]([O-])c1ccc(O)cc1C(F)(F)F |  | -3.02% |
| O=c1oc2cc(O)ccc2c2oc3cc(O)ccc3c12 | 37 µM (active) |  |
| CCC(C)(CCC(C)C)C(=O)[O][Sn]([CH3])([CH3])[O]C(=O)C(C)(CC)CCC(C)C (stereo not given) |  | -14.4% |
| C[C@H]1NCc2cc(-c3ccc4c(=O)c(C(=O)O)cn(C5CC5)c4c3OC(F)F)ccc21 |  | -4.82% [at 19 µM] |
| CC1=Nc2ccccc2C1(C)C |  | -12.3% |
| Cc1c2ccccc2c(C)c2c1ccc1ccccc12 | 30.3 µM (active) and 27.3 µM (active) |  |
| O=[N+]([O-])c1ccc(F)c(Cl)c1 |  | 1.34% |
| C1CCC(SSC2CCCCC2)CC1 |  | 8.64% |
| CN1CCC[C@@H]1CCO[C@](C)(c1ccccc1)c1ccc(Cl)cc1 | 23.7 µM (active) |  |
| COc1cccc(OC)c1C(=O)O |  | 1.59% |

From PubChem BioAssay (Tox21)
